Laboratory results reported in PubChem BioAssay (NCI).
The panel holds about 83,000 compounds, 20% with a hit somewhere; the sample as a whole holds those more often.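 Single-concentration screen, 48 h exposure, 96-well plates. Endpoint: percent growth. Below 10 = active.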 Active and inactive are the calls of the source.

How the values were obtained:
Test in all cases: NCI-60 one-dose screen, 48 h (100 = growth as untreated, 0 = no growth, -100 = all killed)
Settings in all cases: 10 µM unless noted
NCI-H23 lung = system: NCI-H23 lung
NCI-H226 lung = system: NCI-H226 lung
NCI-H322M lung = system: NCI-H322M lung
HOP-62 NSCLC = system: HOP-62 NSCLC
NCI-H460 lung = system: NCI-H460 lung
HOP-92 NSCLC = system: HOP-92 NSCLC
NCI-H522 lung = system: NCI-H522 lung
A549/ATCC NSCLC = system: A549/ATCC NSCLC
786-0 renal = system: 786-0 renal
COLO 205 colon = system: COLO 205 colon
DU-145 prostate = system: DU-145 prostate
K-562 leukemia = system: K-562 leukemia
MALME-3M melanoma = system: MALME-3M melanoma
MDA-MB-231 breast = system: MDA-MB-231 breast
RXF 393 renal = system: RXF 393 renal
SF-268 CNS = system: SF-268 CNS
SF-295 CNS = system: SF-295 CNS
SF-539 CNS = system: SF-539 CNS
UACC-257 melanoma = system: UACC-257 melanoma
M14 melanoma = system: M14 melanoma

Measured: growth

COc1ccc(/C=N/C2=C(C#N)C(c3ccccc3)c3ccc4ccccc4c3O2)cc1 (stereo not given)
inactive: NCI-H23 lung 29.9% | NCI-H226 lung 51.5% | NCI-H322M lung 43.7% | HOP-62 NSCLC 22% | HOP-92 NSCLC 41.4% | A549/ATCC NSCLC 16.8% | 786-0 renal 24.4% | DU-145 prostate 25.6% | K-562 leukemia 12.2% | MALME-3M melanoma 43.6% | MDA-MB-231 breast 18.7% | RXF 393 renal 26% | SF-268 CNS 46.5% | UACC-257 melanoma 48.4%
active: NCI-H460 lung 8.64% | NCI-H522 lung -7.09% | COLO 205 colon -26.3% | SF-295 CNS 9% | SF-539 CNS -8.29% | M14 melanoma 2.72%

CCC(=O)Oc1ccc(-c2ccccc2)cc1Br
inactive: NCI-H23 lung 101% | NCI-H226 lung 96.1% | NCI-H322M lung 111% | HOP-62 NSCLC 104% | NCI-H460 lung 98.8% | HOP-92 NSCLC 87.7% | NCI-H522 lung 108% | A549/ATCC NSCLC 105% | 786-0 renal 105% | COLO 205 colon 109% | DU-145 prostate 107% | K-562 leukemia 107% | MALME-3M melanoma 109% | MDA-MB-231 breast 103% | RXF 393 renal 106% | SF-268 CNS 103% | SF-295 CNS 104% | SF-539 CNS 106% | UACC-257 melanoma 106% | M14 melanoma 102%

O=C(COc1ccc(-c2nc3cc(Cl)c(Cl)cc3[nH]2)cc1)N=Nc1c(O)[nH]c2ccc(Cl)cc12
active: K-562 leukemia 5.55%
inactive: NCI-H23 lung 70.1% | NCI-H226 lung 80.8% | NCI-H322M lung 94.9% | HOP-62 NSCLC 89.9% | NCI-H460 lung 46.4% | HOP-92 NSCLC 77.1% | NCI-H522 lung 97.9% | A549/ATCC NSCLC 75.9% | 786-0 renal 68.7% | COLO 205 colon 56.2% | DU-145 prostate 74.6% | MALME-3M melanoma 49.5% | MDA-MB-231 breast 76.8% | RXF 393 renal 77.6% | SF-268 CNS 89.4% | SF-295 CNS 74.8% | SF-539 CNS 84.2% | UACC-257 melanoma 105% | M14 melanoma 66.5%

COc1ccc(-c2nn(-c3cccc(Cl)c3)cc2-c2cc(-c3ccc(Br)cc3)nc(N)n2)cc1
inactive: NCI-H23 lung 87.3% | NCI-H226 lung 86% | NCI-H322M lung 80.4% | HOP-62 NSCLC 88% | NCI-H460 lung 93.9% | HOP-92 NSCLC 91% | NCI-H522 lung 68.3% | A549/ATCC NSCLC 81.2% | 786-0 renal 88.1% | COLO 205 colon 102% | DU-145 prostate 107% | K-562 leukemia 94.2% | MALME-3M melanoma 102% | MDA-MB-231 breast 81.9% | RXF 393 renal 111% | SF-268 CNS 101% | SF-295 CNS 99.1% | SF-539 CNS 103% | UACC-257 melanoma 104% | M14 melanoma 92.8%

C[PH+](c1nc2ccccc2nc1[PH+](C)C(C)(C)C)C(C)(C)C.C[PH+](c1nc2ccccc2nc1[PH+](C)C(C)(C)C)C(C)(C)C.[Au+].[Cl-] (stereo not given)
active: NCI-H23 lung -90.2% | NCI-H226 lung -60.4% | NCI-H322M lung -94% | HOP-62 NSCLC -94.3% | NCI-H460 lung -85.5% | HOP-92 NSCLC -81.5% | NCI-H522 lung -88.7% | A549/ATCC NSCLC -73.8% | 786-0 renal -96.6% | COLO 205 colon -100% | DU-145 prostate -99.5% | K-562 leukemia 1.72% | MALME-3M melanoma -67.1% | MDA-MB-231 breast -90.3% | RXF 393 renal -87.9% | SF-268 CNS -91% | SF-295 CNS -88% | SF-539 CNS -91.6% | UACC-257 melanoma -88.3% | M14 melanoma -100%

O=C(O)CCCN1C(=O)/C(=C/c2cn(-c3ccccc3)nc2-c2ccc([N+](=O)[O-])cc2)SC1=S
inactive: NCI-H23 lung 74.6% | NCI-H226 lung 64.8% | NCI-H322M lung 44.1% | HOP-62 NSCLC 49.6% | NCI-H460 lung 25.7% | HOP-92 NSCLC 111% | NCI-H522 lung 83.7% | A549/ATCC NSCLC 40.5% | 786-0 renal 64.5% | COLO 205 colon 103% | DU-145 prostate 58.5% | K-562 leukemia 56.5% | MALME-3M melanoma 52.1% | MDA-MB-231 breast 85.5% | RXF 393 renal 86.7% | SF-268 CNS 52.8% | SF-295 CNS 34.8% | SF-539 CNS 55.5% | UACC-257 melanoma 84.6%
active: M14 melanoma -8.74%

CC1CN(S(=O)(=O)c2oc(-c3ccc(Cl)cc3)nc2C#N)CC(C)O1 (stereo not given)
inactive: NCI-H23 lung 77.8% | NCI-H226 lung 87.4% | NCI-H322M lung 97.9% | HOP-62 NSCLC 101% | NCI-H460 lung 103% | HOP-92 NSCLC 76.3% | A549/ATCC NSCLC 100% | 786-0 renal 79% | DU-145 prostate 97.7% | MALME-3M melanoma 46.4% | MDA-MB-231 breast 90.7% | RXF 393 renal 40.3% | SF-268 CNS 111% | SF-295 CNS 97.9% | SF-539 CNS 60.7% | UACC-257 melanoma 87.3% | M14 melanoma 67.9%
active: NCI-H522 lung -16.2% | COLO 205 colon 2.95% | K-562 leukemia 4.49%

O=C(Nc1nc2ccccc2s1)c1ccc(F)cc1
inactive: NCI-H23 lung 89.9% | NCI-H226 lung 92.7% | NCI-H322M lung 92.5% | HOP-62 NSCLC 106% | NCI-H460 lung 69.2% | HOP-92 NSCLC 78.7% | NCI-H522 lung 92.2% | A549/ATCC NSCLC 98.4% | 786-0 renal 108% | COLO 205 colon 118% | DU-145 prostate 108% | K-562 leukemia 90% | MALME-3M melanoma 96.2% | MDA-MB-231 breast 95.5% | RXF 393 renal 107% | SF-268 CNS 114% | SF-295 CNS 103% | SF-539 CNS 102% | UACC-257 melanoma 108% | M14 melanoma 110%

C[C@@H](CO)[C@@H]1CCC=C2CC[C@]3(C)[C@H](CC[C@@H]4[C@@]5(C)CCCNC(C)(C)[C@@H]5CC[C@]43C)[C@H]21
active: NCI-H460 lung -67.1% | COLO 205 colon -56.8% | K-562 leukemia -19.9%
inactive: NCI-H23 lung 67.9% | NCI-H226 lung 94.6% | NCI-H322M lung 78.3% | HOP-62 NSCLC 91.1% | HOP-92 NSCLC 75.7% | NCI-H522 lung 82.1% | A549/ATCC NSCLC 47% | 786-0 renal 70% | DU-145 prostate 62.4% | MALME-3M melanoma 46.6% | MDA-MB-231 breast 59.9% | RXF 393 renal 68% | SF-268 CNS 82.2% | SF-295 CNS 93.7% | SF-539 CNS 57.8% | UACC-257 melanoma 30.4% | M14 melanoma 30.9%

COc1ccc2c(c1)c(-c1nc(-c3c[nH]c4ccncc34)cs1)cn2C
active: NCI-H322M lung -31% | HOP-62 NSCLC -82.7% | NCI-H460 lung -78.2% | NCI-H522 lung -71.3% | A549/ATCC NSCLC -85.9% | 786-0 renal -91.6% | COLO 205 colon -81.7% | DU-145 prostate -68% | K-562 leukemia -60.8% | MALME-3M melanoma -92.9% | MDA-MB-231 breast -81.8% | RXF 393 renal -83.8% | SF-268 CNS -78.7% | SF-295 CNS -76.1% | SF-539 CNS -96.9% | UACC-257 melanoma -79% | M14 melanoma -84%
inactive: NCI-H23 lung 46.3% | NCI-H226 lung 48.7% | HOP-92 NSCLC 35.8%

CC(=O)O[C@H]1CC2CCC3C(CC[C@@]4(C)C3C[C@H]([N+]3(C)CCCCC3)[C@@H]4OC(C)=O)[C@@]2(C)C[C@@H]1N1CCCCC1 (stereo not given in full)
inactive: NCI-H23 lung 102% | NCI-H226 lung 106% | NCI-H322M lung 110% | HOP-62 NSCLC 114% | NCI-H460 lung 111% | HOP-92 NSCLC 86.5% | NCI-H522 lung 95.8% | A549/ATCC NSCLC 101% | 786-0 renal 106% | COLO 205 colon 104% | DU-145 prostate 120% | K-562 leukemia 104% | MALME-3M melanoma 121% | MDA-MB-231 breast 91% | RXF 393 renal 113% | SF-268 CNS 115% | SF-295 CNS 96.4% | SF-539 CNS 110% | UACC-257 melanoma 98% | M14 melanoma 106%

Nc1nc2ccc(-c3nc4ccc5[nH]ncc5c4c4c3CCCC4)cc2s1
inactive: NCI-H23 lung 100% | NCI-H226 lung 112% | NCI-H322M lung 101% | HOP-62 NSCLC 101% | NCI-H460 lung 107% | HOP-92 NSCLC 106% | NCI-H522 lung 86.8% | A549/ATCC NSCLC 91.8% | 786-0 renal 108% | COLO 205 colon 106% | DU-145 prostate 111% | K-562 leukemia 94.9% | MALME-3M melanoma 94.5% | MDA-MB-231 breast 106% | RXF 393 renal 109% | SF-268 CNS 98.8% | SF-295 CNS 108% | SF-539 CNS 106% | UACC-257 melanoma 88.1% | M14 melanoma 101%

CCSC(SCC)c1ccc(Cl)cc1
inactive: NCI-H23 lung 95.1% | NCI-H226 lung 102% | NCI-H322M lung 123% | HOP-62 NSCLC 98.5% | NCI-H460 lung 103% | HOP-92 NSCLC 101% | NCI-H522 lung 107% | A549/ATCC NSCLC 102% | 786-0 renal 110% | COLO 205 colon 117% | DU-145 prostate 107% | K-562 leukemia 118% | MALME-3M melanoma 102% | MDA-MB-231 breast 107% | RXF 393 renal 114% | SF-268 CNS 100% | SF-295 CNS 87.1% | SF-539 CNS 107% | UACC-257 melanoma 99.4% | M14 melanoma 110%

Cc1cn(-c2cc(NC(=O)c3cccc(C#Cc4cccc5[nH]nc(N)c45)c3)cc(C(F)(F)F)c2)cn1
inactive: NCI-H23 lung 37.1% | NCI-H226 lung 22.1% | NCI-H322M lung 66% | HOP-62 NSCLC 55.5% | NCI-H460 lung 30.5% | NCI-H522 lung 39.9% | A549/ATCC NSCLC 45.4% | 786-0 renal 26.5% | COLO 205 colon 18.6% | DU-145 prostate 57.6% | MALME-3M melanoma 12.4% | MDA-MB-231 breast 16.9% | SF-268 CNS 53.2% | SF-295 CNS 27.5% | UACC-257 melanoma 41.4%
active: HOP-92 NSCLC -16.6% | K-562 leukemia 3.17% | RXF 393 renal -6.88% | SF-539 CNS 6.24% | M14 melanoma 7.33%
